Where “and” joins values, the source holds several entries; their conditions need not be identical. Equal entries are not always repeated. The campaign covered roughly 5,500 compounds. About 2,000 (36%) were called active. About 18% were inconclusive and are not listed. Rule as the data show it: active = normalized growth mostly below about 0.91 (no sharp cut-off); inconclusive = no clear call, values can overlap the other calls; inactive = mostly above about 0.92. The list shows a part of the results.
Test: chemical genetic growth profiling, strain panel (AID 1159580);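 also: tested at 20 µM; growth read once vehicle control cultures reached saturation at 30 °C; 1 = growth at the plate median or of vehicle wells; lower values mean less growth of the strain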
Conditions: growth OD

Measured: normalized growth

NC(=O)c1cccc(N)c1
inactive: S. cerevisiae deletion strains, locus YJR043C, strain POL32, stronger effect = lower value 1.01 | S. cerevisiae deletion strains, locus YJR075W, strain HOC1, stronger effect = lower value 1.01 | S. cerevisiae deletion strains, locus YKL009W, strain mrt4, stronger effect = lower value 0.996 | S. cerevisiae deletion strains, locus YKL068W, stronger effect = lower value 0.993 | S. cerevisiae deletion strains, locus YKL085W, strain MDH1 (second series), stronger effect = lower value 1 | S. cerevisiae deletion strains, locus YKL085W, strain MDH1, stronger effect = lower value 1 | S. cerevisiae deletion strains, locus YKL160W, strain elf1, stronger effect = lower value 0.984 | S. cerevisiae deletion strains, locus YKL190W, strain CNB1, stronger effect = lower value 1.02 | S. cerevisiae deletion strains, locus YKR001C, strain vps1, stronger effect = lower value 0.996 | S. cerevisiae deletion strains, locus YKR026C, strain gcn3, stronger effect = lower value 0.977 | S. cerevisiae deletion strains, locus YKR091W, strain srl3, stronger effect = lower value 0.977 | S. cerevisiae deletion strains, locus YLL001W, strain dnm1, stronger effect = lower value 0.93 | S. cerevisiae deletion strains, locus YLL026W, stronger effect = lower value 0.984 | S. cerevisiae deletion strains, locus YLL041C, strain sdh2, stronger effect = lower value 0.97 | S. cerevisiae deletion strains, locus YLR027C, strain aat2, stronger effect = lower value 0.997 | S. cerevisiae deletion strains, locus YLR039C, strain RIC1, stronger effect = lower value 1 | S. cerevisiae deletion strains, locus YLR058C, strain SHM2, stronger effect = lower value 1.01 | S. cerevisiae deletion strains, locus YLR102C, strain apc9, stronger effect = lower value 0.998 | S. cerevisiae deletion strains, locus YLR221C, strain rsa3, stronger effect = lower value 0.962 | S. cerevisiae deletion strains, locus YLR258W, strain gsy2, stronger effect = lower value 0.972 | S. cerevisiae deletion strains, locus YLR262C, strain YPT6 (second series), stronger effect = lower value 0.966 | S. cerevisiae deletion strains, locus YLR262C, strain YPT6, stronger effect = lower value 1.01 | S. cerevisiae deletion strains, locus YLR268W, strain sec22, stronger effect = lower value 0.996 | S. cerevisiae deletion strains, locus YLR320W, strain mms22, stronger effect = lower value 0.988 | S. cerevisiae deletion strains, locus YLR330W, strain CHS5, stronger effect = lower value 1.01 | S. cerevisiae deletion strains, locus YLR342W, strain FKS1 (second series), stronger effect = lower value 1.01 | S. cerevisiae deletion strains, locus YLR342W, strain FKS1, stronger effect = lower value 0.942 | S. cerevisiae deletion strains, locus YLR357W, strain rsc2, stronger effect = lower value 0.976 | S. cerevisiae deletion strains, locus YLR370C, strain arc18, stronger effect = lower value 0.941 | S. cerevisiae deletion strains, locus YLR371W, strain rom2, stronger effect = lower value 1 | S. cerevisiae deletion strains, locus YLR384C, strain iki3, stronger effect = lower value 0.992 | S. cerevisiae deletion strains, locus YLR418C, strain cdc73, stronger effect = lower value 1.01 | S. cerevisiae deletion strains, locus YML016C, strain PPZ1, stronger effect = lower value 1 | S. cerevisiae deletion strains, locus YML032C, strain rad52, stronger effect = lower value 0.993 | S. cerevisiae deletion strains, locus YML120C, strain ndi1, stronger effect = lower value 0.994 | S. cerevisiae deletion strains, locus YML124C, strain tub3, stronger effect = lower value 0.995 | S. cerevisiae deletion strains, locus YMR058W, strain fet3, stronger effect = lower value 0.965 | S. cerevisiae deletion strains, locus YMR078C, strain ctf18, stronger effect = lower value 0.999 | S. cerevisiae deletion strains, locus YMR125W, strain sto1, stronger effect = lower value 0.976 | S. cerevisiae deletion strains, locus YMR129W, stronger effect = lower value 1.01 | S. cerevisiae deletion strains, locus YMR205C, strain PFK2, stronger effect = lower value 0.991 | S. cerevisiae deletion strains, locus YMR223W, strain ubp8, stronger effect = lower value 0.993 | S. cerevisiae deletion strains, locus YMR231W, strain pep5, stronger effect = lower value 0.984 | S. cerevisiae deletion strains, locus YMR263W, strain SAP30, stronger effect = lower value 1.02 | S. cerevisiae deletion strains, locus YMR307W, strain GAS1, stronger effect = lower value 1.02 | S. cerevisiae deletion strains, locus YNL067W, strain RPL9B, stronger effect = lower value 1.01 | S. cerevisiae deletion strains, locus YNL071W, strain lat1, stronger effect = lower value 0.961 | S. cerevisiae deletion strains, locus YNL128W, strain TEP1, stronger effect = lower value 1.01 | S. cerevisiae deletion strains, locus YNL153C, strain GIM3, stronger effect = lower value 1.01 | S. cerevisiae deletion strains, locus YNL175C, strain NOP13, stronger effect = lower value 1.02 | S. cerevisiae deletion strains, locus YNL197C, strain WHI3, stronger effect = lower value 1.01 | S. cerevisiae deletion strains, locus YNL209W, strain ssb2, stronger effect = lower value 0.985 | S. cerevisiae deletion strains, locus YNL224C, strain SQS1, stronger effect = lower value 1.02 | S. cerevisiae deletion strains, locus YNL233W, strain BNI4, stronger effect = lower value 0.999 | S. cerevisiae deletion strains, locus YNL248C, strain rpa49, stronger effect = lower value 0.974 | S. cerevisiae deletion strains, locus YNL250W, strain rad50, stronger effect = lower value 0.988 | S. cerevisiae deletion strains, locus YNL271C, strain bni1, stronger effect = lower value 0.989 | S. cerevisiae deletion strains, locus YNL298W, strain CLA4, stronger effect = lower value 1.01 | S. cerevisiae deletion strains, locus YNL307C, strain MCK1, stronger effect = lower value 0.996 | S. cerevisiae deletion strains, locus YNL322C, strain KRE1 (second series), stronger effect = lower value 0.968 | S. cerevisiae deletion strains, locus YNL322C, strain KRE1, stronger effect = lower value 1.01 | S. cerevisiae deletion strains, locus YNR049C, strain mso1, stronger effect = lower value 0.965 | S. cerevisiae deletion strains, locus YNR052C, strain pop2, stronger effect = lower value 1 | S. cerevisiae deletion strains, locus YOL006C, strain TOP1, stronger effect = lower value 1.06 | S. cerevisiae deletion strains, locus YOL012C, strain htz1 1 | S. cerevisiae deletion strains, locus YOL147C, strain pex11, stronger effect = lower value 1 | S. cerevisiae deletion strains, locus YOR001W, strain rrp6, stronger effect = lower value 0.97 | S. cerevisiae deletion strains, locus YOR061W, strain CKA2, stronger effect = lower value 1 | S. cerevisiae deletion strains, locus YOR069W, strain VPS5, stronger effect = lower value 1.01 | S. cerevisiae deletion strains, locus YOR070C, strain gyp1, stronger effect = lower value 1.02 | S. cerevisiae deletion strains, locus YOR080W, strain dia2, stronger effect = lower value 0.981 | S. cerevisiae deletion strains, locus YOR083W, strain WHI5 (second series), stronger effect = lower value 1.02 | S. cerevisiae deletion strains, locus YOR083W, strain WHI5, stronger effect = lower value 0.994 | S. cerevisiae deletion strains, locus YOR106W, strain vam3, stronger effect = lower value 0.972 | S. cerevisiae deletion strains, locus YOR136W, strain idh2, stronger effect = lower value 0.993 | S. cerevisiae deletion strains, locus YOR144C, strain elg1, stronger effect = lower value 0.992 | S. cerevisiae deletion strains, locus YOR184W, strain ser1, stronger effect = lower value 1 | S. cerevisiae deletion strains, locus YOR265W, strain rbl2, stronger effect = lower value 0.968 | S. cerevisiae deletion strains, locus YOR270C, strain vph1, stronger effect = lower value 0.995 | S. cerevisiae deletion strains, locus YOR290C, strain snf2, stronger effect = lower value 0.974 | S. cerevisiae deletion strains, locus YOR316C, strain cot1, stronger effect = lower value 1 | S. cerevisiae deletion strains, locus YPL051W, strain arl3, stronger effect = lower value 1 | S. cerevisiae deletion strains, locus YPL055C, strain LGE1, stronger effect = lower value 1.06 | S. cerevisiae deletion strains, locus YPL078C, strain atp4, stronger effect = lower value 0.963 | S. cerevisiae deletion strains, locus YPL106C, strain sse1, stronger effect = lower value 0.964 | S. cerevisiae deletion strains, locus YPL240C, strain hsp82, stronger effect = lower value 0.984 | S. cerevisiae deletion strains, locus YPL241C, strain CIN2, stronger effect = lower value 1.01 and 1 | S. cerevisiae deletion strains, locus YPR119W, strain clb2, stronger effect = lower value 0.988 | S. cerevisiae deletion strains, locus YPR141C, strain kar3, stronger effect = lower value 0.996 | S. cerevisiae deletion strains, locus YPR163C, strain tif3, stronger effect = lower value 1 | S. cerevisiae deletion strains, locus YPR167C, strain met16, stronger effect = lower value 0.996 | S. cerevisiae deletion strains, strain wtn01, stronger effect = lower value 0.983 | S. cerevisiae strains, strain wild type, stronger effect = lower value 1
